Growth data for eight compounds are collected here from PubChem BioAssay (NCI).

Among the test systems are HCT-15 colon; HT29 colon; SNB-19 CNS; U251 CNS; PC-3 prostate; SK-MEL-5 melanoma; UACC-62 melanoma; LOX IMVI melanoma; SK-MEL-28 melanoma; SK-MEL-2 melanoma; EKVX NSCLC; SN12C renal; UO-31 renal; TK-10 renal; ACHN renal; CAKI-1 renal; A498 renal; CCRF-CEM leukemia; MOLT-4 leukemia; SNB-75 CNS.
Assay in all cases: NCI-60 one-dose screen, 48 h (100 = growth as untreated, 0 = no growth, -100 = all killed)
What all share (conditions): 10 µM

Compounds without any hit were thinned out: in the full panel of roughly 83,000, 20% have a hit.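 Single-concentration screen, 48 h exposure, 96-well plates. Endpoint: percent growth. Below 10 = active.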 A number with no mark means an inactive call. Active and inactive are the calls of the source.

In the case of `COc1ccc(CN2[C@@H](C(=O)NCc3ccc(C(=O)NO)cc3)Cc3c([nH]c4ccccc34)[C@@H]2C2CC2)cc1`, the growth in the experiment with HCT-15 colon was 19.5%; in the experiment on HT29 colon, 10.9%; in the experiment with SNB-19 CNS, 34.4%; in the experiment with U251 CNS, 24.8%; with PC-3 prostate, 30.2%; in the experiment on SK-MEL-5 melanoma, -19.9% (active). Besides, the growth with UACC-62 melanoma was 3.09% (active); in the experiment on LOX IMVI melanoma, 11.7%; in the experiment on SK-MEL-28 melanoma, 24.8%; with SK-MEL-2 melanoma, 12.2%; in the experiment with EKVX NSCLC, 28.9%; with SN12C renal, 29%. For the same compound, the growth in the experiment with UO-31 renal is 40.5%; in the experiment on TK-10 renal, 8.46% (active); in the experiment on ACHN renal, 35.5%; in the experiment on CAKI-1 renal it was 22.5%; in the experiment on A498 renal it was -5.06% (active); in the experiment with CCRF-CEM leukemia, 15%. For the same compound, the growth with MOLT-4 leukemia was 11%.

Take `Cc1ccc(C(=O)N/C(=C2/OCCN2C)[P+](c2ccccc2)(c2ccccc2)c2ccccc2)cc1`: the growth in the experiment on HCT-15 colon is 110%; in the experiment on HT29 colon, 59.7%; in the experiment with SNB-19 CNS, 74.1%; with U251 CNS, 75.5%; with PC-3 prostate, 62.5%; in the experiment with SK-MEL-5 melanoma, 72.2%. Also, the growth is 48.2% with UACC-62 melanoma; 44.8% with LOX IMVI melanoma; 72.2% with SK-MEL-28 melanoma; 81.1% in the experiment with SK-MEL-2 melanoma; 75.4% with EKVX NSCLC; 86% in the experiment on SN12C renal. In addition, the growth is 85.4% in the experiment with UO-31 renal; 102% in the experiment on TK-10 renal; 114% in the experiment on ACHN renal; 102% in the experiment with CAKI-1 renal; 122% in the experiment with A498 renal; 73.5% with CCRF-CEM leukemia. Moreover, in the experiment on MOLT-4 leukemia, the growth is 84.4%.

On to `CC(=O)Nc1ccc(-c2cn(-c3cccc(C(=O)Nc4cccc(OC(F)(F)F)c4)c3)nn2)cn1`, for which the growth in the experiment on HCT-15 colon was 87.3%; in the experiment on HT29 colon, 96.9%; in the experiment with SNB-19 CNS, 113%; with U251 CNS, 73.6%; in the experiment with PC-3 prostate, 85.3%; in the experiment on SK-MEL-5 melanoma, 97%. For the same compound, the growth was 73.5% in the experiment with UACC-62 melanoma; 88.6% with LOX IMVI melanoma; 92.8% in the experiment on SK-MEL-28 melanoma; 95.4% with SK-MEL-2 melanoma; 105% in the experiment with EKVX NSCLC; 114% with SN12C renal. For the same compound, the growth is 131% in the experiment with UO-31 renal; 111% with TK-10 renal; 101% in the experiment on ACHN renal; 94.5% in the experiment with CAKI-1 renal; 178% with A498 renal; 98.1% in the experiment with CCRF-CEM leukemia. The growth in the experiment on MOLT-4 leukemia is 109%.

Regarding `COc1cc2c(cc1OC)CN(CCCCOc1cc(O)c3c(=O)cc(-c4ccccc4)oc3c1)CC2`, the growth was -6.93% (active) in the experiment with HT29 colon; 98.9% in the experiment on SNB-75 CNS; 78.3% in the experiment on SNB-19 CNS; 49.8% in the experiment on U251 CNS; 63.1% in the experiment on PC-3 prostate; 17.1% in the experiment on SK-MEL-5 melanoma. Also, the growth in the experiment with UACC-62 melanoma was 40.4%; in the experiment on LOX IMVI melanoma, -66.1% (active); in the experiment with SK-MEL-28 melanoma it was -8.78% (active); in the experiment on SK-MEL-2 melanoma it was 66.6%; in the experiment with EKVX NSCLC it was 76.6%; in the experiment with UO-31 renal, 51%. Also, the growth in the experiment on TK-10 renal is 117%; in the experiment with ACHN renal, 66.8%; in the experiment with CAKI-1 renal it was 56.9%; in the experiment with A498 renal it was 127%; in the experiment with CCRF-CEM leukemia, 32.2%; in the experiment with MOLT-4 leukemia, 20.2%.

Turning to `O=C(Nc1cccc(-c2cn(-c3ccc4oc(=O)ccc4c3)nn2)c1)Nc1cc(C(F)(F)F)cc(C(F)(F)F)c1`, the growth was 44.9% with HT29 colon; 17.8% in the experiment on SNB-75 CNS; 27.4% in the experiment with SNB-19 CNS; 13.4% in the experiment with U251 CNS; 27.7% with PC-3 prostate; 2.67% (active) in the experiment on SK-MEL-5 melanoma. Also, the growth in the experiment on UACC-62 melanoma was 11.3%; with LOX IMVI melanoma, 17.2%; in the experiment with SK-MEL-28 melanoma, 22.5%; with SK-MEL-2 melanoma it was 29.6%; in the experiment on EKVX NSCLC, 13.5%; in the experiment with SN12C renal, 24.6%. In addition, the growth in the experiment with UO-31 renal was 30.9%; in the experiment with TK-10 renal, 50.9%; in the experiment on ACHN renal, 12.5%; with CAKI-1 renal, 36.2%; in the experiment with A498 renal, 19.6%; with CCRF-CEM leukemia it was 27.1%. In addition, in the experiment on MOLT-4 leukemia, the growth is 11.7%.

With `Cc1cc(=O)oc2cc(OCCCCOc3ccc(/C=C/C(=O)Nc4ccc(F)c(Cl)c4)cc3)ccc12`, the growth was 111% in the experiment on HT29 colon; 116% with SNB-75 CNS; 93.4% with SNB-19 CNS; 95.1% with U251 CNS; 99.6% in the experiment with PC-3 prostate; 85.2% in the experiment on SK-MEL-5 melanoma. The growth in the experiment with UACC-62 melanoma is 92%; in the experiment with LOX IMVI melanoma it was 97.6%; with SK-MEL-28 melanoma it was 93%; in the experiment on SK-MEL-2 melanoma, 117%; in the experiment with EKVX NSCLC, 96.4%; in the experiment on SN12C renal, 96.4%. The growth with UO-31 renal was 86.1%; in the experiment with TK-10 renal, 112%; in the experiment with ACHN renal, 107%; with CAKI-1 renal it was 96%; with A498 renal, 108%; in the experiment on CCRF-CEM leukemia, 92.7%. In addition, the growth in the experiment with MOLT-4 leukemia is 93.5%.

For the compound `O=C(c1ccccc1)n1ccc(-c2cc3cc(Br)ccc3oc2=O)n1`, the growth is 63.5% with HT29 colon; 66.1% with SNB-75 CNS; 34.5% with SNB-19 CNS; 27.8% with U251 CNS; 28.2% in the experiment with PC-3 prostate; 10.6% with SK-MEL-5 melanoma. Also, the growth in the experiment on UACC-62 melanoma is -21.1% (active); with LOX IMVI melanoma, 2.5% (active); in the experiment on SK-MEL-28 melanoma it was 24.4%; with SK-MEL-2 melanoma it was 16.8%; in the experiment with EKVX NSCLC, -1.71% (active); in the experiment with UO-31 renal, 11.7%. The growth was 34.7% with TK-10 renal; 8.46% (active) with ACHN renal; 15.2% in the experiment on CAKI-1 renal; 117% in the experiment on A498 renal; 4.71% (active) with CCRF-CEM leukemia; 14.8% in the experiment with MOLT-4 leukemia.

Turning to `O=c1nc(-c2ccccc2)cc(-c2cc3ccccc3nc2Cl)[nH]1`, the growth is -42.5% (active) in the experiment with HT29 colon; 26.5% with SNB-75 CNS; 13% in the experiment on SNB-19 CNS; -72.7% (active) in the experiment with U251 CNS; 31.8% with PC-3 prostate; 62.2% with SK-MEL-5 melanoma. Also, the growth in the experiment on UACC-62 melanoma is 35.1%; with LOX IMVI melanoma, -87.7% (active); in the experiment on SK-MEL-28 melanoma it was 71.5%; in the experiment on SK-MEL-2 melanoma, 82.8%; in the experiment on EKVX NSCLC, 61.6%; in the experiment with SN12C renal, 20.7%. The growth was 87.7% in the experiment with TK-10 renal; 39.1% with ACHN renal; 56.6% with CAKI-1 renal; 104% with A498 renal; -29.3% (active) in the experiment with CCRF-CEM leukemia; -18.7% (active) in the experiment on MOLT-4 leukemia.
